MOR-DOR ag-1: agonists of human mu-delta opioid receptor heterodimerization; cells, OPRM1-OPRD1 heterodimerization, luminescence; AID 504326; activation, % at 9.3 µM; P35372+P41143; 340,000 tested, 0.3% active
HTR5A inv ctr: inverse agonist of human HTR5A in OPRM1-OPRD1 counter-screen | HTR5A cell line, luminescence, inverse agonism | inhibition, % at 9.3 µM | 340,000 tested, 0.083% active | P47898; in the data active = inhibition mostly above about 23%, no sharp cut-off; inactive = mostly below about 18%
HTR5A ag: counter-screen for OPRM1-OPRD1 agonists: human HTR5A agonism; HTR5A agonist assay, luminescence, cell-based; activation, % at 9.3 µM; AID 504692; 340,000 tested, 0.61% active; P47898; in the data active = activation mostly above about 9.5%, no sharp cut-off; inactive = mostly below about 7.6%
MOR-DOR inv ag: inverse agonists of human mu-delta opioid receptor heterodimerization. P35372+P41143. cell-based MOR-DOR heterodimer luminescence, inverse agonism. inhibition, % at 9.3 µM. 340,000 tested, 0.21% active. AID 504357; in the data active = inhibition above about 22%, passing the limit was not always enough
MOR-DOR ag-2: opioid heterodimer agonism, HTR5A counter-screen. 800 tested, 13% active. activation, % at 9.3 µM. shares compounds with HTR5A ag. U2OS counter-screen cells, complementation luminescence, 3 h
HTR5A ag conf: HTR5A (human) agonism, confirmation; shares compounds with HTR5A ag; HTR5A agonist cell assay, luminescence; activation, % at 9.3 µM; 800 tested, 17% active; in the data active = activation above about 17%
Hits are given with their value; i = inactive; nt = not tested or not shown. An excerpt weighted towards active compounds, which were near 1.1% of everything screened. Rule as the data show it, unless noted: active = activation above about 18%; inactive = the rest.

SMILES	MOR-DOR ag-1	HTR5A inv ctr	HTR5A ag	MOR-DOR inv ag	MOR-DOR ag-2	HTR5A ag conf
O=S(=O)(NN=C1CCCCCC1)c1ccc(Cl)cc1	i	i	i	i	nt	nt
O=C1NC(c2ccccc2)=C(c2nc3ccccc3s2)C(c2ccc(O)cc2)N1 (centres undefined)	i	i	37.7	i	i	i
Nc1ccc(C(=O)N/N=C/c2cccc(Oc3ccccc3)c2)cc1	i	i	22.8	i	i	27.5
COc1ccccc1C(C)NC(=O)Cc1ccc(S(=O)(=O)N2CCOCC2)s1 (centres undefined)	i	i	i	i	nt	nt
Cc1ccc(NC(=O)C2CCN(c3ncnc4sc(C)c(C)c34)CC2)cc1S(=O)(=O)N(C)C	i	i	20	i	i	i
Cc1ccc(-c2cc(C(=O)NCCN3CCOCC3)c3ccccc3n2)o1	i	i	i	i	nt	nt

Screening data deposited in PubChem BioAssay by The Scripps Research Institute Molecular Screening Center.
